Bioassay records from PubChem BioAssay.
Only some compounds are listed: those with a hit (about 18% of all), similar ones and a draw of the others.
DT40 TDP1 CPT = qHTS for Inhibitors of human tyrosyl-DNA phosphodiesterase 1 (TDP1): qHTS in cells in presence of CPT; chicken DT40 Tdp1-/-;hTDP1 cells + 20 nM CPT, ATP luminescence, 48 h; Potency, µM (titrated, usually from 46.2 µM), for inactives: at the top dose activity change, negative = growth inhibition, most hits filed as inhibitors; 12% of 420,000 active; note: potency is the fitted concentration of half-maximal effect; nearly all actives have a fitted effect of over 55% in size
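Chicken DT40 Tdp1-/- cells stably complemented with human TDP1 were seeded at 400 cells/well in medium containing 20 nM camptothecin, exposed to pin-transferred compounds, and grown at 37 °C for at least 48 hr. Viability was read as ATP luminescence.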
RORg inh = qHTS for inhibitors of ROR gamma transcriptional activity | Drosophila S2 Gal4-RORgamma UAS-luciferase reporter, 20 h | 5.4% of 310,000 active | Nuclear receptor ROR-gamma (Mus musculus), P51450 | Potency, µM (highest dose often 53.6 µM), for inactives: at the highest dose activity change, negative = inhibition, most hits filed as inhibitors; note: potency is the fitted concentration of half-maximal effect; nearly all actives have a fitted effect of over 60% in size
Target sequence (P51450 whole entry, looked up, the tested form may be a part): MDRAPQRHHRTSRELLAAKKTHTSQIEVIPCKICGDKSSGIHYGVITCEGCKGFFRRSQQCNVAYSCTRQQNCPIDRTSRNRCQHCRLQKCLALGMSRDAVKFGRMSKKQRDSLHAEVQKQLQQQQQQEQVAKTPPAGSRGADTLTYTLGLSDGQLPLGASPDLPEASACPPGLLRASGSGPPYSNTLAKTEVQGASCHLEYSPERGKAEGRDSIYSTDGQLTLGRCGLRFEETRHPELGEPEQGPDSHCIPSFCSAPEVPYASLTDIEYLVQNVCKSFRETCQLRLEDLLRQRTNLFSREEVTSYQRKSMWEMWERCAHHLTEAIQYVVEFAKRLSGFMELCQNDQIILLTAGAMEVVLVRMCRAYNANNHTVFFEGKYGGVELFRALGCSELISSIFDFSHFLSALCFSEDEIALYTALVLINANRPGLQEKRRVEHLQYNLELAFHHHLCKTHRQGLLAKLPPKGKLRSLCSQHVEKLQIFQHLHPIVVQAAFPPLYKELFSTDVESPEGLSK
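Using a luciferase readout, inhibitors were identified by reduced reporter activity in Drosophila cells coexpressing a copper-inducible Gal4–ROR gamma fusion and UAS-driven Photinus luciferase, incubated 20 hr after 700 uM copper sulfate.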
TDP1 cell noCPT = qHTS for Inhibitors of human tyrosyl-DNA phosphodiesterase 1 (TDP1): qHTS in cells in absence of CPT. DT40 Tdp1-/- hTDP1 cells, no CPT, ATP luminescence, 48 h. Potency, µM (highest dose often 46.2 µM), for the others: top-dose activity change, negative = growth inhibition, actives largely listed as inhibitors. AID 686978, 2013. 15% of 420,000 active; note: potency is the fitted concentration of half-maximal effect; nearly all actives have a fitted effect of over 55% in size
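No-CPT arm: Tdp1-/-;hTDP1 DT40 cells (400/well) plus compounds, incubated ≥48 hr at 37 °C. Readout CellTiter-Glo luminescence.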
LDHA inh = qHTS assay for inhibitors of human lactate dehydrogenase; 0.15% of 480,000 active; purified LDHA, NADH/diaphorase-resazurin fluorescence; stronger effect = lower value; L-lactate dehydrogenase A chain (Homo sapiens), P00338; AID 1347041, 2019; activity change, % (values are at about 110 or 230 µM); in the data active = activity change below about -30%; inconclusive = mostly about -25% to -30%;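 note: plate controls were DMSO wells for no effect and wells without enzyme for full effect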
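Enzyme activity of human lactate dehydrogenase 5 (2 nM; 0.06 mM NADH, 0.2 mM pyruvate, 5 min, RT) is measured via a resazurin/diaphorase fluorescence readout of residual NADH.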
Gal4-VP16 FLuc = VP16 counterscreen qHTS for inhibitors of ROR gamma transcriptional activity | Drosophila S2 Gal4-VP16 UAS-luciferase, luminescence, 20 h | 3.5% of 310,000 active | Potency, µM (doses to about 53.6 µM), inactives show at the top dose activity, negative = inhibition, hits mostly inhibitors;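 note: Gal4-VP16 expression switched on by copper sulfate through the metallothionein promoter; potency is the fitted concentration of half-maximal effect; nearly all actives have a fitted effect of over 50% in size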
IL1B secr inh = qHTS for Inhibitors of Inflammasome Signaling: IL-1-beta AlphaLISA Primary Screen. THP-1 LPS/ATP IL-1B secretion, AlphaLISA, 16 h; stronger effect = lower value. activity change, % at 57.5 µM. 4.7% of 360,000 active. AID 743279, 2014; in the data active = activity change below about -50%; inconclusive = mostly about -30% to -49%
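THP-1 cells pretreated 1 hr with compounds (up to 57.5 uM final), then stimulated with LPS (250 ng/mL final) plus ATP (1.25 mM final); secreted IL-1B measured by AlphaLISA after 16 hr, decreased signal indicating inhibition.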
Active calls of the source: *. Unless noted, calls come from the whole dose curve; as a rule, active = well fitted curve in the direction sought with a large enough effect; inconclusive = small, poorly fitted or top-dose-only effect, or another doubt; inactive = no such curve, though single readings can be large; an effect the other way counts as inactive or inconclusive. Unless noted, % is set by controls: 0 for no effect and ±100 for the full control effect.

Screening CCOc1ccc(CNC(=O)c2ncoc2-c2cccs2)cc1 returned LDHA inh 3.6.
`COc1cc(/C=C(\C#N)c2nc3ccc(C)cc3[nH]2)cc(Br)c1OC` gave LDHA inh 1.2.
`COc1ccccc1NC(=O)N1CCN(c2cc(-c3ccccc3)nc3ncnn23)CC1` gave DT40 TDP1 CPT 4.61µM*, RORg inh 11.4%, TDP1 cell noCPT 4.11µM*, LDHA inh -1.0, Gal4-VP16 FLuc -22.0% and IL1B secr inh inconclusive.
Cc1ccc(/C=C2\SC(=S)N(c3c(C)n(C)n(-c4ccccc4)c3=O)C2=O)cc1 was read as DT40 TDP1 CPT inconclusive, RORg inh 44.8%, TDP1 cell noCPT -19.2%, LDHA inh 1.8, Gal4-VP16 FLuc 11.5% and IL1B secr inh -80.5*.
For CCOc1ccc(OCC)c(NC(=O)C2CCCN2S(=O)(=O)c2cccc3cccnc23)c1 (stereo unspecified) the results were DT40 TDP1 CPT 14.6µM*, RORg inh inconclusive, TDP1 cell noCPT 18.4µM*, LDHA inh -9.0, Gal4-VP16 FLuc 1.4% and IL1B secr inh 34.1.
CC(=O)N=c1c(C#N)cc2c(=O)n3cccc(C)c3nc2n1CCCOC(C)C was read as DT40 TDP1 CPT 1.2%, RORg inh -42.9%, TDP1 cell noCPT -29.0%, LDHA inh -5.6, Gal4-VP16 FLuc inconclusive and IL1B secr inh 25.4.
Screening Cc1ccc(C)c(NC(=S)Nc2ncccc2C)c1 returned DT40 TDP1 CPT inconclusive, RORg inh 3.55µM*, TDP1 cell noCPT inconclusive, LDHA inh -7.5, Gal4-VP16 FLuc inconclusive and IL1B secr inh -19.1.
N#CC1=C(NC(=O)c2ccccc2)CCC(C#N)(c2ccccc2)C1 (stereo unspecified) was read as LDHA inh -5.4.
`O=C(Nc1ccccc1)Nc1cccc2nsnc12` gave DT40 TDP1 CPT inconclusive, RORg inh -14.5%, TDP1 cell noCPT inconclusive, LDHA inh 4.3, Gal4-VP16 FLuc -5.9% and IL1B secr inh -73.8*.
For Cn1c(=O)c2c(nc(NC3CCCCC3)n2Cc2c(F)cccc2Cl)n(C)c1=O the results were LDHA inh 10.8.
`COC(=O)c1cc(=O)n(Cc2ccco2)c(=Nc2ccc(F)c(Cl)c2)s1` gave DT40 TDP1 CPT 16.4µM*, RORg inh inconclusive, TDP1 cell noCPT 13µM*, LDHA inh -0.5, Gal4-VP16 FLuc inconclusive and IL1B secr inh -105.4*.
For CC(=NNc1nc2ccccc2s1)c1ncccn1 the results were DT40 TDP1 CPT -76.0%, TDP1 cell noCPT 0.0206µM*, LDHA inh -2.7 and IL1B secr inh -0.4.
`COc1ccc(OCC(=O)N2CCN(c3nnc(-c4ccc(C)cc4)c4ccccc34)CC2)cc1` gave DT40 TDP1 CPT 16.4µM*, RORg inh 17.5%, TDP1 cell noCPT 16.4µM*, LDHA inh -0.7, Gal4-VP16 FLuc inconclusive and IL1B secr inh -83.7*.
For O=C(Nc1cccc(OCc2ccncc2)c1)c1ccc[n+]([O-])c1 the results were LDHA inh 4.0.
CCN(CC)S(=O)(=O)c1ccc(Cl)c(C(=O)NC(C)c2cc3ccccc3o2)c1 (stereo unspecified) was read as LDHA inh -0.7.
For CN(Cc1ccc(Cl)cc1)C(C(=O)NC1CCCCC1)c1cc2ccccc2o1 (stereo unspecified) the results were DT40 TDP1 CPT -107.3%, TDP1 cell noCPT inconclusive, LDHA inh 0.1 and IL1B secr inh -0.8.
For CC(C)CN1C(=O)c2ccc(NC(=O)c3cccs3)cc2C1=O the results were DT40 TDP1 CPT inconclusive, RORg inh inconclusive, TDP1 cell noCPT 18.4µM*, LDHA inh -11.2, Gal4-VP16 FLuc -3.1% and IL1B secr inh -52.3*.
COc1ccc(CN(Cc2ccco2)C(=O)c2cc(=O)c3ccccc3o2)cc1 was read as LDHA inh 7.0.
CCOc1cccc2cc(-c3csc(NC(=O)CCC(=O)N4CCC(C)CC4)n3)c(=O)oc12 was read as DT40 TDP1 CPT inconclusive, RORg inh -15.7%, TDP1 cell noCPT 16.4µM*, LDHA inh -4.0, Gal4-VP16 FLuc 0.0% and IL1B secr inh -1.8.
Screening CCCn1c(SCc2nc(-c3ccc(OC)cc3OC)no2)nnc1-c1ccc(Cl)cc1 returned DT40 TDP1 CPT 20.6µM*, TDP1 cell noCPT 25.9µM* and LDHA inh -4.7.
Screening CCC(C)NC(=O)CCc1c(C)nc2c(c(C)nn2-c2ccc(C)cc2)c1C (stereo unspecified) returned DT40 TDP1 CPT 14.6µM*, TDP1 cell noCPT 7.31µM* and LDHA inh -10.4.
For Cn1nc(C(F)(F)F)c(-c2cccc(C(F)(F)F)c2)c1NC(=O)Nc1ccc(F)cc1 the results were DT40 TDP1 CPT 16.4µM*, RORg inh 39.9%, TDP1 cell noCPT 14.6µM*, LDHA inh -0.2, Gal4-VP16 FLuc -8.3% and IL1B secr inh -1.4.
Screening Cc1ccc2oc(=O)c3cnn(CC(=O)N4CCN(c5ccccc5)CC4)c3c2c1 returned DT40 TDP1 CPT inconclusive, RORg inh 5.9%, TDP1 cell noCPT 10.3µM*, LDHA inh -4.4, Gal4-VP16 FLuc 3.6% and IL1B secr inh 0.7.
C=CCOC(=O)C(C#N)c1nc2ccccc2nc1N1CCN(Cc2ccc3c(c2)OCO3)CC1 (stereo unspecified) was read as DT40 TDP1 CPT inconclusive, RORg inh 0.0%, TDP1 cell noCPT inconclusive, LDHA inh -2.4, Gal4-VP16 FLuc -4.4% and IL1B secr inh -52.0*.
`O=C(Nc1ccc(Cl)cc1C(F)(F)F)C(c1ccccc1)c1ccccc1` gave LDHA inh 12.0.
